# Laboratory results as given in PubChem BioAssay (EPA / NIEHS).
# Inconclusive results are not listed. Activity calls are given as the source filed them. How the source made its calls: active means hit-call score of the fitted dose curve at least 0.9, where 1 is the maximum; inconclusive means response in the unintended direction; inactive means score below 0.9.
# Target: human CYP2B6, CYP2B6 (gene 1555) (UniProt P20813)
# Assay: NVS_ADME_hCYP2B6: NovaScreen (NVS) CYP450-related Enzyme Activity (ADME) Assay for human CYP2B6 (AID 2283101)
# Procedure, shortened: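 Recombinant human CYP2B6 with fluorogenic substrate, read by fluorescence intensity 1 h after dosing. Primary screen in duplicate at 10 uM, actives followed in concentration series; signal loss relative to acetonitrile control.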
# human CYP2B6, CYP2B6 (gene 1555), sequence (P20813 whole entry, looked up): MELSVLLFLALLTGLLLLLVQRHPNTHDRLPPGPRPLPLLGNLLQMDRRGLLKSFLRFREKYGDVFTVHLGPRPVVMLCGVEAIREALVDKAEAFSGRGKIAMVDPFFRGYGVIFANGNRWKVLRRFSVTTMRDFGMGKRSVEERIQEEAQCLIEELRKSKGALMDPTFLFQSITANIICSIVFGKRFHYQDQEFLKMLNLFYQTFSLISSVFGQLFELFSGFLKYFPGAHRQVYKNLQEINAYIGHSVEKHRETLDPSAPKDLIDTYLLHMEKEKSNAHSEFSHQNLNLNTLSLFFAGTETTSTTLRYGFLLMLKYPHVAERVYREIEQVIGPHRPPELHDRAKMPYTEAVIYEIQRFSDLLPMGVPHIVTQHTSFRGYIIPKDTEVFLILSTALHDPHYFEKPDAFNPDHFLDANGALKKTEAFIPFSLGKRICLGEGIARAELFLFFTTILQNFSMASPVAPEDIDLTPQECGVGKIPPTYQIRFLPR
Structure (SMILES),outcome,AC50
CCOC(=O)c1ccc(C2CCC(NC[C@H](O)COc3ccc(O)c(NS(C)(=O)=O)c3)CC2)cc1 (some centres not stated),inactive,–
O=P(OC(CCl)CCl)(OC(CCl)CCl)OC(CCl)CCl,–,6.54 µM (active)
CC(C)(O)c1coc(S(=O)(=O)NC(=O)Nc2c3c(cc4c2CCC4)CCC3)c1,–,6.39 µM (active)

# Target: human CYP2C9, CYP2C9 (gene 1559) (UniProt P11712)
# Sequence (P11712 whole entry, looked up): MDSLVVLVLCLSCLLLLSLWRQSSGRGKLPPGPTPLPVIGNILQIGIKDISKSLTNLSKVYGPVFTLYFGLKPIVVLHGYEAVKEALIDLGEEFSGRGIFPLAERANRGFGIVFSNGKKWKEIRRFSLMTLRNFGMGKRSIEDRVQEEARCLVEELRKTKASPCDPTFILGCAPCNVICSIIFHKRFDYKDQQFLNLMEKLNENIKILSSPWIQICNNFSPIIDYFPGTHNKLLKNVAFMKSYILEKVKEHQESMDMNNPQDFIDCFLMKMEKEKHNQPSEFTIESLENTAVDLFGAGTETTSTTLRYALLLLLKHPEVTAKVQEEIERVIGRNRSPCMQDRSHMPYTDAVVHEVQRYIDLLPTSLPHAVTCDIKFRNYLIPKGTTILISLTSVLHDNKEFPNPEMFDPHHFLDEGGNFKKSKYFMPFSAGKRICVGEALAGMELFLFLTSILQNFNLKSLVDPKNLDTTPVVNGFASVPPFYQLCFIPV
# Assay: NVS_ADME_hCYP2C9: NovaScreen (NVS) CYP450-related Enzyme Activity (ADME) Assay for human CYP2C9 (AID 2283108)
# Procedure, shortened: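 Cell-free assay of recombinant human CYP2C9 produced in Sf9 cells, with enzyme activity read by fluorescence intensity 0.75 h after compound addition. Loss of signal versus an acetonitrile negative control indicates inhibition. Primary screen used 10 uM in duplicate; actives were retested in concentration series.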
Structure (SMILES),AC50,outcome
CCOC(=O)c1ccc(C2CCC(NC[C@H](O)COc3ccc(O)c(NS(C)(=O)=O)c3)CC2)cc1 (some centres not stated),2.14 µM (active),–
O=P(OC(CCl)CCl)(OC(CCl)CCl)OC(CCl)CCl,–,inactive
Oc1ccc2c(c1)-c1ccccc1C2,3.72 µM (active),–
CC(C)(O)c1coc(S(=O)(=O)NC(=O)Nc2c3c(cc4c2CCC4)CCC3)c1,13.4 µM (active),–

# Target: Cytochrome P450 3A4 (Homo sapiens) (UniProt P08684)
# Sequence (P08684 whole entry, looked up): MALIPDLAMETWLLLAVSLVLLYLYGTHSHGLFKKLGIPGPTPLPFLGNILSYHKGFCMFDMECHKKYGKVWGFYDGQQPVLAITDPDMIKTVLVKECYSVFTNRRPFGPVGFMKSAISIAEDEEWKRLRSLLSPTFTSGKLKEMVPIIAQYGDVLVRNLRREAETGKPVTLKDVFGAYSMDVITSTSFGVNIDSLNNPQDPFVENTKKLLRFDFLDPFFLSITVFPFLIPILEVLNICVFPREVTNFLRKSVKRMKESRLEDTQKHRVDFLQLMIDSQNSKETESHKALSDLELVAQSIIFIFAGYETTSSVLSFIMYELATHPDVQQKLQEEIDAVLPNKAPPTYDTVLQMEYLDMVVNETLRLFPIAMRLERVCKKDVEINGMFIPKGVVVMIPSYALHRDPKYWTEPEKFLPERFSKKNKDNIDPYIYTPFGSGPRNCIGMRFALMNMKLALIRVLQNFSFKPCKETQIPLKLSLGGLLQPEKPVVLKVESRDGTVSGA
# Assay: NVS_ADME_hCYP3A4: NovaScreen (NVS) CYP450-related Enzyme Activity (ADME) Assay for human CYP3A4 (AID 2283110)
# Procedure, shortened: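 Cell-free assay using insect-cell-expressed human CYP3A4 with a fluorogenic substrate; fluorescence intensity was read 0.33 hour after dosing. Loss of signal relative to acetonitrile vehicle indicated inhibition. Primary single-concentration screen at 10 uM, in duplicate, then concentration series.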
Structure (SMILES),outcome,AC50
CCOC(=O)c1ccc(C2CCC(NC[C@H](O)COc3ccc(O)c(NS(C)(=O)=O)c3)CC2)cc1 (some centres not stated),inactive,–
O=P(OC(CCl)CCl)(OC(CCl)CCl)OC(CCl)CCl,–,6.65 µM (active)
Oc1ccc2c(c1)-c1ccccc1C2,inactive,–
Cn1c(=O)cc(Oc2ccc(F)cc2F)c2cnc(NCC(C)(C)O)nc21,inactive,–

# Target: Cytochrome P450 2C19 (Homo sapiens) (UniProt P33261)
# Assay: NVS_ADME_hCYP2C19: NovaScreen (NVS) CYP450-related Enzyme Activity (ADME) Assay for human CYP2C19 (AID 2283113);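 further: potency for inhibition seen as loss of fluorescent signal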
# Procedure, shortened: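 Recombinant insect-cell-expressed enzyme, fluorescent substrate, 1 h after chemical addition, fluorescence intensity. Baseline = acetonitrile vehicle; activity scored as signal loss. Primary HTS single concentration 10 uM, duplicate; actives retested in concentration series.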
row,Structure (SMILES),AC50
1,On1ccccc1=S,5.15 µM (active)
2,CCOC(=O)c1ccc(C2CCC(NC[C@H](O)COc3ccc(O)c(NS(C)(=O)=O)c3)CC2)cc1 (some centres not stated),1.74 µM (active)
3,O=P(OC(CCl)CCl)(OC(CCl)CCl)OC(CCl)CCl,6.38 µM (active)
4,Oc1ccc2c(c1)-c1ccccc1C2,5.99 µM (active)
5,COc1ccc(-n2nc(C(F)F)cc2-c2ccc(S(C)=O)cc2)cc1 (configuration not stated),0.967 µM (active)
6,CC(C)(O)c1coc(S(=O)(=O)NC(=O)Nc2c3c(cc4c2CCC4)CCC3)c1,10 µM (active)
